RT RNaseH block – blocks HIV-1 RNase H cleavage of RNA/DNA duplex; P04585; RT-RNase H RNA/DNA duplex cleavage, fluorescence; inhibition, % at 10 µM; 1.9% of 65,000 active; in the data active = inhibition above about 50%
* hit, by the source's call. The sample as a whole holds a higher share of hits than the screen did.

SMILES | RT RNaseH block
CCCCn1c(SCC(=O)Nc2cc(C)on2)nc2ccccc2c1=O | 33.5
O=C(CSc1ncn(-c2ccccc2)n1)Nc1ccc(Br)cn1 | 55.1*
CCSc1nnc(NC(=O)c2ccccc2)s1 | -9.0
NC(=O)C1CCCNC1 (centres undefined) | 2.3
COCCCn1c(SCC(=O)OC2CCCCC2)nnc1-c1cccs1 | -3.3
COC(=O)Nc1sc2c(c1C(=O)NCc1ccco1)CCC2 | -15.3
CCOC(=O)N1CCC(N2Cc3cccc(C(=O)NCc4ccc5c(c4)OCO5)c3C2=O)CC1 | -1.4
COC(=O)Nc1sccc1C(=O)Nc1sccc1C(=O)OC | 53.6*
Cc1cccc(N2CCN(C(=O)C3CCCN(S(=O)(=O)c4c(C)noc4C)C3)CC2)c1C (centres undefined) | -6.2
CCCS(=O)(=O)N1CCc2cc(OC)c(OC)cc2C1 | -3.2
Cc1ccc(-n2c(N)c(C(N)=O)sc2=S)c(C)c1 | 65.3*
CSc1nc2c(c(=O)[nH]1)C(c1cccs1)C1=C(CCCC1=O)N2 (centres undefined) | 16.7
CCC1(C)Cc2c(C#N)c(N)n(-c3ccccc3)c(=O)c2CO1 (centres undefined) | -6.6
COC(=O)/C(C#N)=C1/SC=C(C)N1c1ccccc1 | -8.4
CCCCCCn1c(O)c(C=NC2CCCCC2N)c(=O)[nH]c1=O (centres undefined) | 50.9*
COc1ccc(NC(=O)CC2Sc3ncnn3C2=O)cc1 (centres undefined) | 2.5
Clc1ccc2nc(N3CCN(c4ccccc4)CC3)sc2c1 | 12.0
Cc1cc(OC(=O)c2ccc(S(=O)(=O)N(C)C)cc2)cc(=O)o1 | -0.3
CCCN(CCC)CCCNC(=O)c1cc2cc3ccc(OC)cc3nc2o1 | -21.6
Nn1c(SCC(=O)NC2CCCCC2)nnc1-c1ccc(Cl)cc1 | 3.0
CCCCNC(=O)CN(C1CCCCC1)S(C)(=O)=O | 3.6
CC(=O)Nc1c(C(=O)O)oc2ccccc12 | 55.6*
COc1ccccc1OCc1nc(Cc2ccc(Cl)cc2)no1 | -41.4
CC1S/C(=C(\C#N)C(N)=O)N(c2ccc(F)cc2)C1=O (centres undefined) | 9.0
O=C(Nc1ccccc1-c1ccccc1)C1CCCN(c2ncccn2)C1 (centres undefined) | -39.4
SMILES | RT RNaseH block
O=C(COC(=O)C1COc2ccccc2O1)NC(=O)Nc1ccc2c(c1)OCCO2 (centres undefined) | 51.0*
N#C/C(C(=O)c1ccccc1)=C1/SC=C(N)N1c1ccccc1 | 64.2*
O=C1CCCc2nc3nc4ccccc4n3cc21 | -4.4
O=C(Cc1cccs1)N1CCCC(c2nc3c(nnn3Cc3cccc(Cl)c3)c(=O)[nH]2)C1 (centres undefined) | -7.0
O=C(c1c(Cl)nc2sccn12)N(C(=O)c1c(Cl)nc2sccn12)c1ccc(Cl)cn1 | -4.2
CCN(CC)C(=O)Cn1nnc(-c2ccc(C)o2)n1 | 3.2
CNC(=O)c1cc(S(=O)(=O)N(C)C)ccc1Cl | -4.2
COc1ccc(NC2CS(=O)(=O)CC2NCc2ccco2)cc1 (centres undefined) | 0.9
Cc1nc2ncnn2c(N2CCCC(C(=O)Nc3ccc4c(c3)CCC4)C2)c1C (centres undefined) | -2.0
COCCN1Cc2cccc(C(=O)Nc3ccc(C)c(C)c3)c2C1=O | -6.5
C=C(C)n1c(=O)[nH]c2ccccc21 | -10.2
CCN(C(=O)Cc1cccs1)c1nnc(-c2cc(OC)c(OC)c(OC)c2)s1 | -19.6
COc1ccc(-n2nnnc2S(=O)(=O)Cc2ccc(C(=O)O)cc2)cc1 | 62.6*
Cc1cccc(OCc2nnc(SCC(=O)Nc3ccc(C)c(Cl)c3)o2)c1 | -8.3
O=C(NCc1ccco1)c1ccc2c(=O)n(CCC3=CCCCC3)c(=O)[nH]c2c1 | 51.8*
O=C(NCCNCCO)c1c(O)c2cccc3c2n(c1=O)CCC3 | -8.2
Cc1nc(N)sc1-c1csc(Nc2ccccc2)n1 | -1.8
Cc1ccc(-c2nnn(CC(=O)N(CC(=O)NC3CCCCC3)c3cnc4ccccc4c3)n2)o1 | 20.4
CCc1c(C)nc(N)n2c(SCC(=O)N3CCCC(C)C3)nnc12 (centres undefined) | 2.9
Cc1ccc(C)c(-n2c(N)c(C(N)=O)sc2=S)c1 | 14.6
Cn1cccc1C1NC(=O)c2c(sc3c2CCC(C(C)(C)C)C3)N1 (centres undefined) | 60.0*
Cc1ccc(SCCCCN2C(=O)NC(C)(C)C2=O)cc1 | -2.6
CCOC(=O)CC(=O)CSCC(=O)Nc1ccc(C)cc1 | 3.8
COc1cc(-c2nnc(SCC(=O)c3ccc(C)cc3)o2)cc(OC)c1OC | -7.3
COc1ccc(N2CCN(C(c3ccccc3OC)c3nnnn3Cc3ccco3)CC2)cc1 (centres undefined) | 51.1*
SMILES | RT RNaseH block
CCOC(=O)c1c2c(c(=S)n(-c3ccccc3)c1N)CCC2 | 9.5
CCn1c(SCC(=O)Nc2ccc(NC(=O)c3ccco3)c(OC)c2)nc2ccccc2c1=O | 20.8
Cc1ccc2c(nc3s/c(=C/c4cccs4)c(=O)n32)c1C | 80.5*
COCCN1Cc2cccc(C(=O)Nc3c(C)cccc3C)c2C1=O | 58.1*
O=c1[nH]c(NCc2ccco2)nnc1Cc1ccccc1Cl | -8.4
Cc1ccc2[nH]c(=O)c(C(c3nnnn3CC3CCCO3)N3CCCc4ccccc43)cc2c1 (centres undefined) | 10.4
COc1ccc(OC)c(Nc2nc(-c3sc(N)nc3C)cs2)c1 | 25.8
COc1ccc(-n2nnnc2SCC(N)=O)cc1 | -9.1
O=c1c2ccc(-c3nnc4n3-c3ccccc3SC4)cc2nc2n1CCCCC2 | -6.8
CCOC(=O)c1ccc(-n2c(N)c(C(=O)NCc3ccco3)sc2=S)cc1 | 71.9*
CCn1nnnc1SCC(=O)N(C1CCCCC1)C1CCCCC1 | -8.4
CCOc1cc(CNCC2CCCO2)cc(Br)c1OCC(N)=O (centres undefined) | -1.3
COc1ccc(C(=O)CSc2nnc(-c3ccc(C)cc3)o2)cc1 | 25.9
COC(=O)c1ccc(-c2sc3nc(N4CCOCC4)c4c(c3c2N)CCCC4)o1 | 18.8
COc1ccc(C2(O)CCN(CC(=O)Nc3nccs3)CC2)c(OC)c1 | 1.5
CCOC(=O)N1CCC(Nc2c(NCCCN(C)Cc3ccccc3)c(=O)c2=O)CC1 | 0.6
CCCCS(=O)(=O)NC1=NCN(C2CCN(Cc3ccccc3)CC2)CN1 | -4.9
O=C(Nc1ncc2c(n1)CC(c1ccco1)CC2=O)c1ccccc1 (centres undefined) | -2.4
CC1=C(C(=O)N(C)C)C(c2cccc(Cl)c2)NC(=O)N1 (centres undefined) | -4.4
CC(=O)Oc1c(Cl)c(N2CCOCC2)c(OC(C)=O)c2ccccc12 | -1.1
N#CC1=C2SCN(Cc3ccccc3)CN2C(=O)CC1c1cccs1 (centres undefined) | 64.8*
CCCCn1c(SCC(=O)Nc2cc(NC(=O)c3ccco3)ccc2C)nc2ccccc2c1=O | 55.3*
CCN1CCN(C(=O)c2ccc3c(=O)n(CCC4=CCCCC4)c(=O)[nH]c3c2)CC1 | -25.6
CCC(=O)N1CCN(CCN=Cc2c(O)n(C3CCCCC3)c(=O)n(C3CCCCC3)c2=O)CC1 | -4.5
O=c1[nH]c(=S)[nH]nc1Cc1ccccc1 | -1.4
SMILES | RT RNaseH block
CCCCOC(=O)C(C)Nc1n[nH]c(=O)[nH]c1=O (centres undefined) | -8.7
CCOC(=O)c1c(C)oc2c1c1c(c3ccccc32)OCN(Cc2cccnc2)C1 | 17.2
COc1ccc(CN2CCCCC2c2cccnc2)c(OC)c1C (centres undefined) | -10.9
COc1cccc(CNC(=O)C2CCN(c3cnccn3)CC2)c1 | 1.5
Cc1ccccc1Cc1c(C)nc2c(C(=O)NCc3ccco3)cnn2c1C | -51.2
CCn1c(CCNC(=O)c2cccs2)nnc1SCC(=O)c1ccc(OC)cc1 | 57.4*
COc1ccc(-c2cc(C(F)(F)F)n3nc(C(=O)NCc4ccco4)cc3n2)cc1 | -5.5

Screening results from PubChem BioAssay.
